Measurements reported in PubChem BioAssay (NCATS).
Results filed as inconclusive are left out. Activity calls are given as the source filed them. Calls follow the shape of the dose curve; as a rule, active = well fitted inhibition curve with a large enough effect; inconclusive = small, poorly fitted or top-dose-only effect; inactive = flat fitted curve, though single readings scatter.

system: CP238; assay: qHTS profiling for inhibitors of Plasmodium falciparum proliferation (AID 504749); also: nearly all actives have a fitted effect of over 60% in size; settings: P. falciparum in erythrocytes, SYBR Green DNA, 72 h; series mostly up to 28.7 µM
In short: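 Three-day growth assay of blood-stage parasites in erythrocytes (0.3% parasitemia, 2.5% hematocrit) at 37 C, 5% CO2, quantified by SYBR Green DNA staining after overnight detergent lysis.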
Potency is read from the fitted curve at half-maximal effect.

Potency, active:
CCCCC(=O)OCC(=O)[C@]1(O)Cc2c(O)c3c(c(O)c2[C@H](OC2CC(NC(=O)C(F)(F)F)C(O)C(C)O2)C1)C(=O)c1c(OC)cccc1C3=O (stereo not given in full) 2.51 µM
C[C@H]1[C@@H](OC(=O)CCC(=O)O)OC2OC3(C)CC[C@H]4[C@H](C)CC[C@@H]1[C@@]24OO3 (stereo not given in full) 0.0045 µM

Potency, inactive:
CCCCCCCCCCCCCCCC(=O)OC[C@H](O)[C@H]1OC[C@@H](O)[C@@H]1O
C[C@H]1OC(OC2C(O)[C@@H](O)C(OC3C(O)[C@@H](O)C(O)O[C@@H]3CO)O[C@@H]2CO)[C@H](O)C(O)C1N[C@H]1C=C(CO)[C@@H](O)[C@H](O)C1O (stereo not given in full)
CCN(CC)CC(=O)Nc1c(C)cc(C)cc1C
CC(=O)N[C@H]1[C@H](O[C@@H]2c3ccc(c(Cl)c3)Oc3cc4cc(c3O[C@@H]3O[C@H](CO)[C@@H](O)[C@H](O)C3C)Oc3ccc(cc3Cl)C[C@H]3NC(=O)[C@@H](N)c5ccc(O)c(c5)Oc5cc(O)cc(c5)[C@H](NC3=O)C(=O)N[C@H]4C(=O)N[C@H]3C(=O)N[C@@H]2C(=O)N[C@@H](C(=O)O)c2cc(O)cc(O[C@H]4O[C@H](CO)[C@@H](O)C(O)[C@@H]4O)c2-c2cc3ccc2O)O[C@H](CO)[C@@H](O)[C@@H]1O (stereo not given in full)
NC(=O)c1ncn(C2OC(CO)C(O)C2O)c1N (stereo not given)
CC1(Cn2ccnn2)[C@H](C(=O)O)N2C(=O)C[C@H]2S1(=O)=O (stereo not given in full)
CN(C)CC/C=C1\c2ccccc2COc2ccc(CC(=O)O)cc21
CCCC(=O)O[C@]1(C(=O)COC(C)=O)CC[C@H]2C3C[C@H](F)C4=CC(=O)C=CC4(C)[C@@]3(F)[C@@H](O)CC21C (stereo not given in full)
